ELG1 DNA repair = qHTS screen for small molecules that inhibit ELG1-dependent DNA repair in human embryonic kidney (HEK293T) cells expressing luciferase-tagged ELG1; HEK293T ELG1-luciferase reporter, luminescence, 16 h; DNA damage induced by 5-fluorouridine; Potency, µM (titrated, usually from 46.1 µM), most hits filed as inhibitors; hit rate 2.3% among 330,000; AID 504467, 2011; also: nearly all actives have a fitted effect of over 55% in size
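Overnight (16 hr) co-exposure of 2,000 cells/well to 5-fluorouridine and compound at 37 °C preceded detection. Luciferase was quantified via ONE-Glo luminescence; loss of signal denotes inhibition.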
FLuc modulator = qHTS profiling assay for firefly luciferase inhibitor/activator using purifed enzyme and Km concentrations of substrates (counterscreen for miR-21 project); Luciferin 4-monooxygenase (Photinus pyralis), P08659; purified FLuc, Km substrates, luminescence inhibition; Potency, µM (doses to about 57.5 µM), actives largely listed as inhibitors; hit rate 6.9% among 360,000; also: nearly all actives have a fitted effect of over 55% in size
Target sequence (P08659 whole entry, looked up): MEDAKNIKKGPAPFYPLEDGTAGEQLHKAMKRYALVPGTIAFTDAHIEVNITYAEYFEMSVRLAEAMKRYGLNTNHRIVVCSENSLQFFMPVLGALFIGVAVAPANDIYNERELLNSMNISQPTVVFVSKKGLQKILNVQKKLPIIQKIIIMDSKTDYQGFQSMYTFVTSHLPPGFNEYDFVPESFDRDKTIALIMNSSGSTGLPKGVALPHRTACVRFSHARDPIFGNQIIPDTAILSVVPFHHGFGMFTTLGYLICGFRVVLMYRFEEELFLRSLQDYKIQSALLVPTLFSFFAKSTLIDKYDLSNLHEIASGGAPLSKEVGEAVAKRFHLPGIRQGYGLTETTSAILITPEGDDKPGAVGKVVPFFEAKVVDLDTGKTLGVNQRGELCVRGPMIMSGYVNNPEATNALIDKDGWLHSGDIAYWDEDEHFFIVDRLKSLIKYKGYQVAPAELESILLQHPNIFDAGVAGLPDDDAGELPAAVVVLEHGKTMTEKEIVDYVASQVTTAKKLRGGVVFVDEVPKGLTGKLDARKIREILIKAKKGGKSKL
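Purified P. pyralis luciferase, 10 nM final, with Km-level 10 uM D-luciferin and 10 uM ATP in 50 mM Tris acetate pH 7.5, 10 mM Mg acetate, 0.01% Tween-20, 0.05% BSA; 6-point qHTS titration about 60 µM downward; luminescence read.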
NPC1 prom act = qHTS Assay for NPC1 Promoter Activators | Potency, µM (highest dose often 9.22 µM), usual class: activators | hit rate 2.4% among 320,000 | Huh7 NPC1 promoter luciferase reporter, 24 h; also: nearly all actives have a fitted effect of over 60% in size
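Luciferase expression driven by the NPC1 promoter was measured in stably transfected Huh7 cells after a 24 h compound incubation, using a luciferase reagent and a luminescence read.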
ELG1 genotox = qHTS screen for small molecules that induce genotoxicity in human embryonic kidney (HEK293T) cells expressing luciferase-tagged ELG1; HEK293T ELG1-luciferase reporter, luminescence, 16 h; Potency, µM (series often up to 46 µM), most hits filed as activators; hit rate 1.3% among 330,000; AID 504466, 2011; also: nearly all actives have a fitted effect of over 60% in size
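HEK293T cells expressing luciferase-tagged ELG1 were exposed to compound or DMSO vehicle for 16 hr at 37 °C and 5% CO2. Luciferase activity was then measured with ONE-Glo after 30 min at room temperature.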
Rab9 prom act = qHTS Assay for Rab9 Promoter Activators. hit rate 2.8% among 320,000. Huh7 Rab9 promoter-luciferase reporter, luminescence, 24 h. AID 485297, 2010. Potency, µM (doses to about 9.22 µM), actives largely listed as activators; also: nearly all actives have a fitted effect of over 60% in size
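Luminescence read-out: Huh7 cells stably expressing Rab9-luciferase, treated 24 h with compound at 37 °C, then lysed with luciferase reagent for 10 min at ambient before reading.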
SMN2 splice enh = qHTS Assay for Enhancers of SMN2 Splice Variant Expression | HEK293 SMN2-luciferase splicing reporter, luminescence, 30-36 h | Potency, µM (highest dose often 46.1 µM), usual class: activators | hit rate 2.8% among 210,000; also: nearly all actives have a fitted effect of over 55% in size
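HEK293 cells carry an SMN2 […]–luciferase reporter in which exon 7 inclusion puts luciferase in frame. Cells were plated 10-12 h before compound addition, then incubated 30-36 h at 37C. ONE-Glo luminescence was read; sodium butyrate at 4.5 mM final served as control.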
Numbers stand for hits; – = inactive; ? = inconclusive; · = not tested or not shown; [ ] = another dose, or the depositor's remark. Sampled rows, rich in hits. Any-hit rate of the full collection: about 9.2%. Calls follow the shape of the dose curve; as a rule, active = well fitted curve in the direction sought with a large enough effect; inconclusive = small, poorly fitted or top-dose-only effect, or another doubt; inactive = no such curve, though single readings can be large; an effect the other way counts as inactive or inconclusive.

SMILES	ELG1 DNA repair	FLuc modulator	NPC1 prom act	ELG1 genotox	Rab9 prom act	SMN2 splice enh
Cc1ccc(S(=O)(=O)Nc2ccccn2)cc1[N+](=O)[O-]	–	–	–	–	–	–
Cc1nnc(Sc2nc3ccccc3o2)c2ccccc12	?	19µM	–	–	–	·
CN(C(=O)CSc1nnc(-c2ccc([N+](=O)[O-])cc2)o1)c1ccccc1	·	–	·	·	·	·
CCOC(=O)c1c(-c2ccc(C)cc2)csc1NC(=O)c1cc(=O)c2ccc(C)cc2o1	·	–	·	·	·	–
CCc1ccc(-c2cc(C(=O)NCc3ccccn3)c3ccccc3n2)cc1	?	0.849µM	–	–	–	–
COc1ccc(/C=N/NC2=NS(=O)(=O)c3ccccc32)cc1OC(C)=O	?	–	–	–	–	·
Cc1ccc(NC(=O)c2snc3ccc(Cl)cc23)cc1C	?	12µM	–	–	?	11µM
O=C(CN1C(=O)c2ccccc2S1(=O)=O)N1CCN(c2ccccc2F)CC1	?	?	–	–	–	–
COc1ccc(C)cc1NC(=O)COC(=O)Cc1ccc(-c2ccccc2)cc1	–	?	–	–	–	·
COc1ccc(Nc2ccnc(Nc3ccc(OC)cc3)n2)cc1	?	7.57µM	?	–	?	–
CCCOc1cccc(/C=N/NC(=O)c2csc(C)c2C)c1	–	4.8µM	–	–	–	–
Cc1cc2nc(-c3cccc(NC(=O)COc4ccc(Cl)c(C)c4)c3)oc2cc1C	·	1.9µM	·	·	·	·
COc1ccccc1NC(=O)c1cc2n(n1)C(C(F)(F)F)CC(c1ccc3c(c1)OCO3)N2 (stereo unspecified)	16.4µM	–	–	–	–	–
O=C(CSc1nc2ccccc2o1)N/N=C/c1ccc(C(=O)O)cc1	–	–	–	–	–	·
CC(=O)Nc1ccc(NC(=O)CSc2nnc(NC(=O)c3ccc(Br)o3)s2)cc1	–	2.1µM	–	–	–	·
CCOc1cc(NC(=S)NCC2CCCO2)c(OCC)cc1NC(=O)c1ccc(F)cc1 (stereo unspecified)	–	26.9µM	–	–	–	·
Cc1ccc(C(=O)N/C(=C/c2ccco2)C(=O)OCN2C(=O)c3ccccc3C2=O)cc1	–	11µM	–	–	–	–[1.84 µM]
C=CC[C@@H](CC(=O)NCCO)C(=O)N[C@@H](C)COC(=O)[C@@H](CC=C)Cc1ccc(F)cc1	–	·	·	–	·	·
O=C(Nc1cccc(-c2nc3ccccc3s2)c1)c1ccc2c(c1)OCO2	–	12µM	–	–	–	–
CS(=O)(=O)Nc1cccc(C2=NN(S(C)(=O)=O)C(c3ccc4c(c3)OCO4)C2)c1 (stereo unspecified)	?	17µM	–	–	?	11µM
COc1ccc(S(=O)(=O)Cc2ccc(C(=O)N3CCN(c4cccc(C)c4)C(C)C3)o2)cc1 (stereo unspecified)	13µM	–	–	–	–	–
COc1ccc(-n2c(=O)c(CCc3ccccc3)nc3cnc(N4CCNCC4)nc32)cc1	·	·	·	·	·	–
CCOC(=O)c1c(C)[nH]c(C=Nc2ccc(OC)cc2)c1O	?	21µM	4µM	?	2.2µM	11µM
Cc1sc(NC(=O)CSc2nnc(C(C)C)n2C)c(C#N)c1C	–	–	–	–	–	–
COc1ccccc1CCc1nnc(CCC(=O)N(C)Cc2ccncc2C)o1	–	–	–	–	–	·
SMILES	ELG1 DNA repair	FLuc modulator	NPC1 prom act	ELG1 genotox	Rab9 prom act	SMN2 splice enh
COc1cc(/C=C/C(=O)c2ccc3c(c2)OCO3)cc(Cl)c1O	–	8.5µM	–	–	–	·
O=C(CSc1ccc2ccccc2n1)c1ccc2c(c1)OCO2	?	?	–	21µM	–	–
C[C@@H](C(=O)NCCc1c[nH]c2ccccc12)[C@H]1C[C@]1(C)[C@H](NC(=O)OCc1ccccc1)c1ccccc1	18µM	–	–	–	–	–
COc1ccc(Nc2oc(/C=C/c3cccc(OC)c3)nc2C#N)cc1	·	–	·	·	·	–
Cc1ccc2nc3c(cc2c1)c(NC(=O)c1ccccn1)nn3CC(C)C	23µM	?	–	–	–	–
COc1ccc(N/C=C/C(=O)c2ccc3c(c2)OCO3)cc1OC	?	2.7µM	–	?	?	–
COc1cc(NC(=O)CSc2nc3c(c(=O)n(C)c(=O)n3C)n2C)cc(OC)c1	–	–	–	–	–	·
CC(C)(C)c1cc(C(=S)N2CCCC2)cc(C(C)(C)C)c1O	–	–	–	–	–	·
CCCCn1c(=O)[nH]c(=O)c2c1nc(-c1ccc(-c3ccccc3Br)o1)n2CCOC	2.6µM	?	–	–	–	–
O=C(Nc1ccccc1)Nc1ccccc1Br	?	24µM	?	?	4µM	–
CC(=O)c1cccc(NC(=O)c2ccc3c(c2)CCCC3)c1	?	1.3µM	2.5µM	–[9.26 µM]	4µM	·
CCc1ccccc1NC1=NCC(=O)N1C1CCCC1	–	–	–	–	–	–
CC1(C)Cc2c(c(N3CCOCC3)nc3sc4c(NN)ncnc4c23)CS1	?	–	–	–	–	–
COc1ccccc1CNC(=O)c1cnn(-c2ccc(F)cc2F)c1C1CCN(C(=O)OC(C)(C)C)CC1	·	–	·	·	·	·
CN(CCc1ccccn1)c1ccc2c(c1)C(=O)c1ccccc1-2	·	·	·	·	·	–[9.22 µM]
Cn1ccc(C(=O)OCC(=O)c2ccccc2)n1	?	27µM	–	?	–	·
Clc1ccc(CSc2snnc2-c2ccccc2)c(Cl)c1	?	13µM	?	?	–	?
N#Cc1ccc(/C=C(\C(=O)C(=O)O)c2ccc3ccccc3n2)cc1	?	?	–	?	?	·
CCc1nnc(NC(=O)c2ccc(Cl)c(S(=O)(=O)N3CCc4ccccc43)c2)s1	23µM	–	–	–	–	–
CC(=Nc1ccc(C)cc1)c1sc2ccccc2c1O	?	0.43µM	1.8µM	0.73µM	0.89µM	0.63µM
O=C(N/N=C/c1ccccc1C(F)(F)F)c1ccc2nc[nH]c2c1	?	?	?	–	?	·
O=C1CC(c2ccc(O)c(O)c2)Oc2cc(O)cc(O)c21 (stereo unspecified)	–	–	–	–	–	–
O=C(Nc1ccc(-c2nc3ccc(NC(=O)c4cccs4)cc3[nH]2)cc1)c1cccs1	?	–	–	13µM	–	10µM
COC(=O)Oc1ccc(/C=N/NC(=O)CSCc2ccccc2Br)cc1OC	?	–	–	–	–	–
O=C(OCc1nnc(-c2ccccc2)o1)c1cccc(S(=O)(=O)N2CCOCC2)c1	?	–	–	–	–	·
CCOc1ccc(NC(=O)c2ccc(F)c(S(=O)(=O)N(CC)Cc3ccccc3)c2)cc1	·	–	·	·	·	·

Screening data: PubChem, National Center for Advancing Translational Sciences (NCATS)
